Among all 39,000 compounds or so, about 1,500 (3.8%) were called active. This is one part of a sample in which actives are shown more often than they occur.

The test system of the experiment is HSkMC (human skeletal muscle cells). In words: cytotoxicity call (relative viability < 0.9). To be noted: 10 µM.
With `CO[C@@H]1CN(C)C(=O)c2cc(NC(=O)Nc3ccccc3F)ccc2OC[C@@H](C)N(CCC(F)(F)F)C[C@H]1C`, the cytotoxicity call is “inactive”.

In the case of `C[C@@H]1CCCCO[C@H](CN(C)C(=O)Nc2ccc3c(c2)OCO3)[C@H](C)CN([C@@H](C)CO)C(=O)c2cc(NS(=O)(=O)c3ccc(F)cc3)ccc2O1`, the cytotoxicity call was “inactive”.

As for `CCN(CC)CCNC(=O)c1c(C)[nH]c(/C=C2/C(=O)Nc3ccc(-c4csc(-c5ccccc5)n4)cc32)c1C`, the cytotoxicity call is “active”.

For the molecule `COc1ccc(CN(C)C[C@@H]2Oc3ccc(NC(=O)Nc4ccc(C(F)(F)F)cc4)cc3CC(=O)N([C@@H](C)CO)C[C@@H]2C)cc1`, the cytotoxicity call is “inactive”.

Consider `Cc1noc(C)c1NC(=O)Nc1cccc2c1O[C@@H](CN(C)C(=O)NC(C)C)[C@H](C)CN([C@@H](C)CO)C2=O`, for which the cytotoxicity call is “inactive”.

In the case of `Cc1ccc(Oc2nnc(-c3cccs3)c3ccccc23)cc1`, the cytotoxicity call was “inactive”.

In the case of `C[C@@H]1CN([C@@H](C)CO)C(=O)c2cccc(NC(=O)c3ccc(-c4nccs4)cc3)c2O[C@@H]1CN(C)Cc1ccc(C(=O)O)cc1`, the cytotoxicity call was “inactive”.

As to `C[C@H]1CN([C@@H](C)CO)C(=O)c2cc(NC(=O)C3CC3)ccc2O[C@H]1CN(C)Cc1ccc(Oc2ccccc2)cc1`, the cytotoxicity call is “inactive”.

For `CO[C@@H]1[C@@H](O[C@@H]2O[C@H](C)[C@@H](O[C@H]3C[C@@](C)(O)[C@@H](OC(=O)CC(C)C)[C@H](C)O3)[C@H](N(C)C)[C@H]2O)[C@@H](CC=O)C[C@@H](C)[C@@H](O)/C=C\C=C/C[C@@H](C)OC(=O)C[C@H]1OC(C)=O`, the cytotoxicity call was “inactive”.

Consider `CC(C)(N)c1ccccc1Br`, for which the cytotoxicity call was “inactive”.

Turning to `COc1ccccc1C#Cc1ccc2c(c1)O[C@@H](CN(C)Cc1cccnc1)[C@H](C)CN([C@@H](C)CO)S2(=O)=O`, the cytotoxicity call is “active”.

For the molecule `C[C@@H]1CN([C@H](C)CO)C(=O)c2cc(NC(=O)Nc3cccc4ccccc34)ccc2O[C@@H]1CN(C)C(=O)Nc1cccc2ccccc12`, the cytotoxicity call is “active”.

In the case of `COC1=C2C[C@H](C)C[C@H](OC)[C@@H](O)[C@H](C)/C=C(\C)[C@H](OC(N)=O)[C@H](OC)/C=C/C=C(\C)C(=O)NC(=CC1=O)C2=O`, the cytotoxicity call is “inactive”.

In the case of `CCN(CC)CCS(=O)(=O)[C@@H]1CCN2C(=O)c3coc(n3)CC(=O)C[C@H](O)/C=C(C)/C=C\CNC(=O)/C=C/[C@@H](C)[C@H](C(C)C)OC(=O)[C@@H]12`, the cytotoxicity call was “inactive”.

Take `C=C1C[C@@H]2CC[C@@]34C[C@H]5O[C@H]6[C@@H](O3)[C@H]3O[C@H](CC[C@@H]3O[C@H]6[C@H]5O4)CC(=O)C[C@@H]3[C@@H](OC)[C@@H](C[C@H](O)CN)O[C@H]3C[C@H]3O[C@@H](CC[C@@H]1O2)C[C@@H](C)C3=C`: the cytotoxicity call was “active”.

For the molecule `Cc1noc(C)c1NC(=O)N(C)C[C@H]1Oc2ccc(NS(=O)(=O)c3cn(C)cn3)cc2CC(=O)N([C@H](C)CO)C[C@H]1C`, the cytotoxicity call was “inactive”.

For `C[C@H](CO)N1C[C@H](C)[C@H](CN(C)Cc2ccc(Cl)c(Cl)c2)Oc2ccc(NC(=O)Nc3ccc4c(c3)OCO4)cc2C1=O`, the cytotoxicity call was “inactive”.

Regarding `C=CC[C@H](CC(=O)N(CCO)Cc1ccccc1)C(=O)NC[C@@H](OC(=O)[C@@H](CC=C)Cc1ccc(F)cc1)c1ccccc1`, the cytotoxicity call was “inactive”.

Regarding `COC1=C2C[C@@H](C)C[C@H](OC)[C@H](O)[C@@H](C)/C=C(\C)[C@H](OC(N)=O)[C@@H](OC)/C=C/C=C(\C)C(=O)NC(=CC1=O)C2=O`, the cytotoxicity call was “active”.

`C[C@@H]1O[C@H](O)[C@@H](F)[C@H](O)[C@@H]1O`: the cytotoxicity call was “inactive”.

Regarding `C[C@@H]1CN([C@H](C)CO)C(=O)c2cccc(NC(=O)Nc3ccc(C(F)(F)F)cc3)c2O[C@H]1CN(C)Cc1ccc2c(c1)OCO2`, the cytotoxicity call is “inactive”.

Regarding `COC(=O)C1=CO[C@@H](O[C@@H]2O[C@H](CO)[C@@H](O)[C@H](O)[C@H]2O)[C@@H]2[C@@H](CO)C=C[C@H]12`, the cytotoxicity call is “inactive”.

Regarding `C[C@H](NC(=O)[C@@H](Cc1ccc2ccccc2c1)NC(=O)[C@@H](C)N)C(=O)N[C@@H](Cc1c[nH]c2ccccc12)C(=O)N[C@H](Cc1ccccc1)C(=O)N[C@@H](CCCCN)C(N)=O`, the cytotoxicity call is “inactive”.

As to `C[C@@H]1CN([C@@H](C)CO)C(=O)c2cccc(NC(=O)Nc3ccccc3)c2O[C@H]1CN(C)Cc1ccc(C(F)(F)F)cc1`, the cytotoxicity call was “inactive”.

As for `C[C@H](CO)N1C[C@H](C)[C@H](CN(C)S(=O)(=O)c2ccc(Cl)cc2)OCCCC[C@H](C)Oc2ccc(NC(=O)Nc3ccc(C(F)(F)F)cc3)cc2C1=O`, the cytotoxicity call is “inactive”.

For the molecule `CCCCCCCCC(=O)O`, the cytotoxicity call is “inactive”.

Consider `C[C@@H]1CCCCO[C@H](CN(C)C(=O)c2ccncc2)[C@@H](C)CN([C@H](C)CO)C(=O)c2cc(NC(=O)CCCCCC(=O)Nc3ccccc3N)ccc2O1`, for which the cytotoxicity call is “inactive”.

As to `Cc1ccc(S(=O)(=O)Nc2ccc3c(c2)C(=O)N([C@H](C)CO)C[C@@H](C)[C@H](CN(C)Cc2ccc(Cl)c(Cl)c2)O3)cc1`, the cytotoxicity call was “active”.

Consider `C[C@@H]1CN([C@@H](C)CO)C(=O)c2cc(NC(=O)Nc3ccc4c(c3)OCO4)ccc2O[C@@H](C)CCCCO[C@@H]1CN(C)Cc1ccc(C(=O)O)cc1`, for which the cytotoxicity call is “inactive”.

Take `C[C@H]1[C@@H](O)[C@@H](C)\C=C/C=C\C=C/C=C\C=C/C=C\C=C/[C@@H](O[C@H]2O[C@H](C)[C@@H](O)[C@H](N)[C@@H]2O)C[C@H]2O[C@](O)(C[C@@H](O)C[C@@H](O)[C@@H](O)CC[C@@H](O)C[C@@H](O)CC(=O)O[C@H]1C)C[C@@H](O)[C@@H]2C(=O)O`: the cytotoxicity call was “inactive”.

For `C[C@@H]1O[C@H]2Oc3c(-c4ccc(O)cc4)oc4cc(O)c(c(O)c4c3=O)-c3cc(ccc3O)/C=C\C(=O)OC[C@H]3O[C@@H](O[C@H]([C@H]1O)[C@H]2O)[C@H](O)[C@@H](O)[C@@H]3O`, the cytotoxicity call is “inactive”.

With `CC(C)[C@@H](CC[C@@H](C)[C@H]1CC[C@H]2[C@@H]3[C@H](O)C[C@H]4C[C@@H](NCCCNCCCCNCCCN)CC[C@]4(C)[C@H]3CC[C@]12C)OS(=O)(=O)O`, the cytotoxicity call was “active”.

As to `COc1ccc(C[C@H](NC(=O)[C@H](C)NC(=O)CN2CCOCC2)C(=O)N[C@@H](Cc2ccccc2)C(=O)[C@@]2(C)CO2)cc1`, the cytotoxicity call was “active”.

For `COc1ccc(NC(=O)N(C)C[C@H]2OCCCC[C@@H](C)Oc3ccc(NC(=O)Nc4ccc(C(F)(F)F)cc4)cc3C(=O)N([C@@H](C)CO)C[C@H]2C)cc1`, the cytotoxicity call is “inactive”.

Regarding `C[C@H](CO)N1C[C@H](C)[C@H](CN(C)C(=O)Nc2ccccc2)Oc2c(NC(=O)C3CCOCC3)cccc2C1=O`, the cytotoxicity call is “inactive”.

As to `C[C@H](CO)N1C[C@H](C)[C@H](CN(C)C(=O)c2ccccc2)OCCCC[C@H](C)Oc2ccc(NS(=O)(=O)c3ccccc3)cc2C1=O`, the cytotoxicity call was “inactive”.

On to `C[C@@H]1CN([C@H](C)CO)C(=O)Cc2cc(NS(=O)(=O)c3cn(C)cn3)ccc2O[C@@H]1CN(C)S(=O)(=O)c1ccc(F)cc1`, for which the cytotoxicity call was “inactive”.

In the case of `Cc1ccc(S(=O)(=O)Nc2ccc3c(c2)C(=O)N([C@@H](C)CO)C[C@H](C)[C@@H](CN(C)Cc2ccc(C(F)(F)F)cc2)OCCCC[C@@H](C)O3)cc1`, the cytotoxicity call was “active”.

Consider `C[C@@H]1CO[C@]2(O[C@H]3C[C@H]4[C@H]5C[C@H](O[C@H]6O[C@@H](C)[C@@H](O)[C@@H](O[C@@H]7O[C@@H](C)[C@H](O)[C@@H](O)[C@H]7O)[C@@H]6O)[C@H]6C[C@@H](O)CC[C@]6(C)[C@@H]5CC[C@]4(C)[C@H]3[C@@H]2C)[C@@H](O)C1`, for which the cytotoxicity call is “inactive”.

Take `C=CC[C@@H](CC(=O)N(CCO)Cc1ccccc1)C(=O)N[C@H](COC(=O)[C@@H](CC=C)Cc1ccc(F)cc1)c1ccccc1`: the cytotoxicity call was “inactive”.

Consider `CN1C(=O)c2cc(NC(=O)C3CCOCC3)ccc2OC[C@@H]2O[C@H](CC(=O)NCc3ccccc3F)CC[C@H]21`, for which the cytotoxicity call is “inactive”.

Regarding `COCC(=O)N(C)C[C@H]1Oc2cc(C#Cc3cccnc3)ccc2S(=O)(=O)N([C@H](C)CO)C[C@@H]1C`, the cytotoxicity call was “inactive”.

For the molecule `O=C(C[C@@H]1C[C@H]2c3cc(NC(=O)Nc4ccc(C(F)(F)F)cc4)ccc3O[C@H]2[C@@H](CO)O1)NCc1cc(F)ccc1F`, the cytotoxicity call was “inactive”.

As to `COc1ccc2c3c([nH]c2c1)[C@H](CO)N(C[C@]13CCN(CC1)C(=O)c1cnccn1)C(=O)c1cnccn1`, the cytotoxicity call was “inactive”.

Consider `Cc1cc(C(=O)Nc2ccc3c(c2)C(=O)N(C)[C@@H]2CC[C@H](CC(=O)NCC(F)(F)F)O[C@@H]2CO3)no1`, for which the cytotoxicity call is “inactive”.

With `Cc1noc(C)c1NC(=O)N(C)C[C@@H]1Oc2c(NS(C)(=O)=O)cccc2C(=O)N([C@H](C)CO)C[C@H]1C`, the cytotoxicity call is “inactive”.

As to `CC(C)NC(=O)Nc1ccc2c(c1)CC(=O)N([C@H](C)CO)C[C@H](C)[C@@H](CN(C)S(=O)(=O)c1ccc(Cl)cc1)O2`, the cytotoxicity call was “inactive”.

`CC(C)(C)OC(=O)C[C@@H]1CC=CC[C@@H](CC(=O)N[C@@H](CO)Cc2ccccc2)C(=O)N[C@@H](C(C)(C)C)COC1=O`: the cytotoxicity call is “inactive”.

Consider `Cn1cnc(S(=O)(=O)N2C[C@@H](O)COC[C@H]3O[C@H](CC(=O)N4CCN(c5ccccc5)CC4)CC[C@@H]32)c1`, for which the cytotoxicity call is “inactive”.

Values taken from the antibiotic and cytotoxicity screens of Wong et al. (2023).
